Reference: article PMC4336329 (PLoS ONE, 2015)
Among all 310,000 compounds or so, about 14,000 (4.5%) showed an effect of 50% or more. The effect is printed as a negative number. The entries come from a sample that favours strong results as a whole.

The compounds below were run against human ether-à-go-go-related gene (hERG) potassium channel (human, UniProt Q12809) (assay: primary screen, population patch clamp on CHO cells stably expressing hERG; higher = less effect of the substance).
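Further: peak tail current of the secondary pulse compared with the same well before compound.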

Chain of human ether-à-go-go-related gene (hERG) potassium channel (Q12809 whole entry, looked up): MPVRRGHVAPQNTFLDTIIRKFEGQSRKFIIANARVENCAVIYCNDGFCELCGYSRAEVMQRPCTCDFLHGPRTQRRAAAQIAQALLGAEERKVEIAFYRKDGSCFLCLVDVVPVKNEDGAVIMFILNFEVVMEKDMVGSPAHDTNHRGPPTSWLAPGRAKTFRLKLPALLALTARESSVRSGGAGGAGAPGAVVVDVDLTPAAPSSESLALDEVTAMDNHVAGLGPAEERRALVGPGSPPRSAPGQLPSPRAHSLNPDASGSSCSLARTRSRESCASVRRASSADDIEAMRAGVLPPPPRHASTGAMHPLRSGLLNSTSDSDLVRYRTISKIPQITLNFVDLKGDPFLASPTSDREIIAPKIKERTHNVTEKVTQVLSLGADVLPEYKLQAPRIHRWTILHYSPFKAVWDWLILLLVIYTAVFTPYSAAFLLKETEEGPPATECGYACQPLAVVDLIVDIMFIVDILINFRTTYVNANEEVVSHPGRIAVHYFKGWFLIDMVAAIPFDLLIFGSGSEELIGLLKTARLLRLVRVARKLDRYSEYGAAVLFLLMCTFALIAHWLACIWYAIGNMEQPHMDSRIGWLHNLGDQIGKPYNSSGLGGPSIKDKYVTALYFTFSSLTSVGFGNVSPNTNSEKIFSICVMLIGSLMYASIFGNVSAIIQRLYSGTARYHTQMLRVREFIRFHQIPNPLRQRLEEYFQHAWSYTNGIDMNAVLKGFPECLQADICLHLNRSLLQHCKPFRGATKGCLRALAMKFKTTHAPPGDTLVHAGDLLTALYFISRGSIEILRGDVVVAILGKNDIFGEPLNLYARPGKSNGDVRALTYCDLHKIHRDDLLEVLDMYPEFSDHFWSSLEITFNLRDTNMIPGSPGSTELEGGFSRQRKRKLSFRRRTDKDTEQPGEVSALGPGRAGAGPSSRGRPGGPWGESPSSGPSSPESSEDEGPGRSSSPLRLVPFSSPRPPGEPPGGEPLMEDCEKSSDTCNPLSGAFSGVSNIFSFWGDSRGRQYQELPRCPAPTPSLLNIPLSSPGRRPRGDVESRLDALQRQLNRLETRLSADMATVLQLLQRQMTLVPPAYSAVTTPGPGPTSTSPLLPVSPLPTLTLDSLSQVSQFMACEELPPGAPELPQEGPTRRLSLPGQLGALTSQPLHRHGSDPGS

Row | Compound | hERG current change (%, negative = inhibition) at 10uM [%]
1 | CCCc1[nH]n(-c2ccc([N+](=O)[O-])cc2)c(=O)c1C=NCCc1ccc(OC)c(OC)c1 | -19.4
2 | O=C(CCc1nc2cccnc2n1Cc1ccccc1)NCCc1ccc(Cl)cc1 | -78.6
3 | CC(=O)c1cnc2c(-c3ccc(Cl)cc3)cnn2c1C | -1.45
4 | CCCN(Cc1ccco1)S(=O)(=O)c1ccc(OC)c(OC)c1 | 0.00658
5 | COc1ccc(N/C=C2\CCc3ccccc3C2=O)cc1 | 0.787
6 | CCOc1ccc2oc(=O)cc(CN3CCN(Cc4ccccc4)CC3)c2c1 | -56.7
7 | Cc1ccc(NC(=O)COC(=O)CCc2c[nH]c(=O)[nH]2)cc1 | 1.45
8 | C=CCc1ccccc1OCC(O)CN1CCN(c2ccccc2OC)CC1.Cl (centres unmarked) | -75.2
9 | CCOC(=O)C(=O)NN=C(c1ccccc1)c1ccccc1 | 9.79
10 | CCCCN1C(=O)C(=O)N(CC(=O)N2CCc3ccccc32)C1=O | 5.05
11 | COCCn1cnc2c1c(=O)n(CC(=O)NN)c(=O)n2Cc1ccccc1 | 8.95
12 | CN1CCN(c2ccccc2NC(=O)c2cc3c(s2)-c2ccccc2OC3)CC1 | -51.3
13 | CC(C#N)(NC(=O)CN1CCN(S(=O)(=O)c2ccccc2C#N)CC1)C1CC1 (centres unmarked) | 2.51
14 | CC(C)Oc1cccc(C(=O)C2CCCN(Cc3cccn3-c3cccnc3)C2)c1 (centres unmarked) | -27.7
15 | CCNCCNc1ccc(Cl)cc1[N+](=O)[O-].Cl | -20.3
16 | O=C(O)C(=O)O.O=[N+]([O-])c1ccccc1CN1CCN(Cc2c[nH]c3ccccc23)CC1 | -24.2
17 | COc1ccc(S(=O)(=O)Nc2cc3c4c(c2)CC(=O)N4CCC3)cc1C | -4.48
18 | CC(C)N1CCN(Cc2cc3c(cc2Cl)OCO3)CC1CCO (centres unmarked) | -2.34
19 | COc1ccccc1CNC(=O)CCC(=O)n1ncc2cc(C)ccc21 | 0.647

Row | Compound | hERG current change (%, negative = inhibition) at 10uM [%]
20 | CCOC(=O)C(=O)Nc1nnc(CCc2ccccc2)s1 | 6.37
21 | O=C(Cn1nnc(N2CCCC2)n1)N/N=C/c1ccc(Cl)cc1 | 13.1
22 | Cc1cc2c(NC(=O)Nc3ccc(F)cc3)cccc2nn1 | 8.16
23 | CN1CCN(CC/C=C2\c3ccccc3Sc3ccc(S(=O)(=O)N(C)C)cc32)CC1 | -58
24 | Cc1cc2nc(-c3cccc(NC(=O)c4ccc(Br)o4)c3C)oc2cc1C | 5.67
25 | Cc1c(C)n(CCc2ccccc2)c2ncnc(NCCCN(C)C)c12 | -58
26 | CSCC(=O)NC1CCCc2c1cnn2-c1ccc(C)c(C)c1 (centres unmarked) | -28
27 | COc1ccc(CSCCc2n[nH]c(=S)n2-c2ccccc2)cc1C | 0.99
28 | C/C(=N/Nc1ccnc2cc(Cl)ccc12)c1ccc(O)cc1 | -6.2
29 | Cc1ccc(OCC(O)Cn2c(=N)n(CCN3CCOCC3)c3ccccc32)cc1.Cl (centres unmarked) | -43.6
30 | Cc1cccc(-c2cc(C(=O)NCc3ccccn3)c3ccccc3n2)c1 | -18
31 | C=CCn1c(O)c(C(C)=NCCc2ccccc2)c(=O)[nH]c1=O | -14.7
32 | Cc1ccc(S(=O)(=O)NCC(=O)OCC(=O)c2cccs2)cc1 | 0.259
33 | C=CCOc1ccc(Br)cc1CNC(C)(C)C.Cl | -14.7
34 | O=C(c1cc(-c2cccc(O)c2)on1)N1CCN(C(c2ccccc2)c2ccccc2)CC1 | 10.8
35 | Cc1cccn2c(=O)c3cc(C(=O)NCC4CCCO4)c(=N)n(CCN4CCOCC4)c3nc12 (centres unmarked) | -69.4
36 | C=CCn1c(SCC(=O)N2CCOCC2)nnc1C(C)NC(=O)c1ccccc1 (centres unmarked) | 13.4
37 | CCN(CC)S(=O)(=O)c1cccc(-c2n[nH]c(=S)n2/N=C/c2ccc(C(=O)OC)cc2)c1 | -34
38 | CCCCOc1ccc(S(=O)(=O)n2c(C)nc3ccccc32)cc1 | 0.0246

Row | Compound | hERG current change (%, negative = inhibition) at 10uM [%]
39 | Cc1ccc(S(=O)(=O)N2CCOCC2)cc1C(=O)N1CC(C)OC(C)C1 (centres unmarked) | 15.1
40 | CC(C)OC(=O)Cn1nnc(-c2ccccc2)n1 | 0.0206
41 | O=C(CN1CCN(c2ccc(O)cc2)CC1)NC(c1ccccc1)c1ccccc1 | -50.8
42 | COc1cc(N=CC2=C(O)c3ccccc3C2=O)cc(OC)c1 | 8.36
43 | CCCc1cc(N2CCCC(C(=O)Nc3ccc(OC)cc3OC)C2)n2ncnc2n1 (centres unmarked) | -51.4
44 | CCOC(=O)C1CCN(Cc2ccc(OCc3ccccc3)cc2)CC1.O=C(O)C(=O)O | -62
45 | CC(C)(C)c1ccc(OC(=O)N2CCOCC2)cc1 | 14
46 | Cc1onc(-c2ccccc2)c1C(=O)Nc1sccc1C#N | 7.27
47 | CCN(CC(=O)NCc1ccc(F)cc1)CC(=O)Nc1ccc(S(=O)(=O)N2CCCC2)cc1 | -22.8
48 | CCCCOc1cccc(C(=O)Nc2ccc(NC(=O)c3ccco3)cc2)c1 | 8.63
49 | CCn1cc(C(=O)OCC(=O)N2C(C)CCCC2C)c(=O)c2ccc(C)nc21 (centres unmarked) | 11
50 | Cc1cc(C(=O)N/N=C/c2c[nH]c3ccccc23)c(C)o1 | -27.4
51 | C=C[C@@H]1c2cc(C)ccc2N(S(=O)(=O)c2ccc(C)cc2)[C@H](c2ccccc2C(F)(F)F)C1(C#N)C#N | 7.01
52 | CCN(CC)S(=O)(=O)c1ccc(C(=O)OCC(=O)N2CCN(C(=O)c3ccco3)CC2)cc1 | -37.2
53 | Cc1noc(C)c1COc1ccc(C(=O)N2CCN(c3ccccc3F)CC2)cc1 | -55
54 | Cc1ccc(S(=O)(=O)Oc2ccc(/C=N/N=C3/NC(=O)C(CC(=O)O)S3)cc2)cc1[N+](=O)[O-] (centres unmarked) | 24
55 | COc1ccc(/C=N\NC(=O)c2ccc(F)cc2)cc1COc1ccccc1C(N)=O | -44.3
56 | CCCCC(=O)Nc1ccc(NC(=S)NC(=O)CC)cc1OC | -0.84
